Data reported in PubChem BioAssay AID624300 (Southern Research Specialized Biocontainment Screening …, 2012).
In all, about 2,400 compounds went through this assay and about 360 (15%) were called active.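 How the source made its calls: active means viability falls under 70% at one or more tested concentrations, taken as toxicity; inactive means viability stays over 70% at every dose.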 The list is a sample of the results. Entries with a potency or affinity are not part of this list.

Assay: HeLa cell cytotoxicity, dose response, cytotoxicity control for MgcRacGAP inhibitor project (AID 624300)
Conditions: CellTiter-Glo luminescence, 24 h; series mostly up to 100 µM

Compound | outcome
COc1ccc(O)c(/C=N/NC(=O)c2c(C)nnn2-c2nonc2N)c1 | inactive
c1ccc(CC2CCN(Cc3ccccn3)CC2)cc1 | inactive
CCC1(c2ccccc2)NC(=O)N(CC(=O)Nc2ccc(N3CCCC3)cc2C)C1=O (configuration not stated) | inactive
CCOC(=O)c1c(C)[nH]c(C(=O)CN2CCN(CC)CC2)c1C | inactive
CCOC(=O)C1=C(C)Nc2ccc(C)cc2S1 | inactive
COC(=O)c1cc(NCc2cccs2)ccc1N1CCOCC1 | inactive
COc1cc(CNc2ccc3[nH]c(=O)[nH]c3c2)ccc1OCc1ccccc1 | inactive
COc1cc(CNc2ccc(N3CCN(C(C)=O)CC3)cc2)ccc1OCc1ccccc1 | inactive
O=C(N/N=C/c1ccc(O)c2ccccc12)c1cccnc1 | inactive
Cc1nc(N)sc1-c1ccccc1 | inactive
COc1cc(Br)c(CNc2cc(C)ccc2C)cc1OC | inactive
Cc1c(N2C(=O)/C(=C\c3ccc(N(C)C)cc3)N(C)C2=S)c(=O)n(-c2ccccc2)n1C | inactive
COc1ccccc1/C=C1/C(=O)N(c2ccccc2)N=C1C | inactive
CC1=NN(c2cccc(C(=O)O)c2)C(=O)/C1=C\C=C\c1ccco1 | inactive
CC1=NN(c2ccc(C(=O)O)cc2)C(=O)/C1=C\c1ccc(OC(=O)c2cccs2)cc1 | inactive
Cc1ccc(N2C(S)=C(C#N)C(=O)NC2c2ccco2)cc1 (configuration not stated) | inactive
CCOc1cc(/C=N/NC(=O)C(=O)N2CCCC2)ccc1O | inactive
Oc1ccc2ccccc2c1Br | inactive
CC[n+]1c(/C=C/N(C)c2ccccc2)oc2ccc(Cl)cc21 | inactive
CC(=O)N1CCN(c2ccc(NCc3ccco3)cc2)CC1 | inactive
CCN(CC)c1ccc(/C=C2\C(=O)c3ccc(C(=O)O)cc3C2=O)cc1 | inactive
O=C(O)c1ccc(COc2ccccc2C=C2C(=O)c3ccccc3C2=O)cc1 | inactive
Cc1cc(-c2n[nH]c(=S)n2/N=C/c2ccccc2[N+](=O)[O-])n[nH]1 | inactive
Cc1cccn2c(=S)[nH]nc12 | inactive
OCC1CCCN(C(=S)Nc2ccc(Nc3ccccc3)cc2)C1 (configuration not stated) | inactive
Nc1ccc(Nc2ccncc2)cc1 | inactive

Compound | outcome
Cc1c(O)ccc(NC(=O)/C=C/c2ccccc2)c1C | inactive
Cc1ccc(/C=C/C(=O)Nc2ccc([N+](=O)[O-])c(NC(=O)/C=C/c3ccc(C)o3)c2)o1 | inactive
C/C(=N/NC(=O)CSc1nc2ccccc2n1C)c1ccc(O)cc1 | inactive
CCOC(=O)C(Cc1ccccc1)C(=O)Nc1ccc(N(CC)CC)cc1 (configuration not stated) | inactive
CCOc1c(C=C(C#N)C#N)c2ccccc2n1CC | inactive
CCOC(=O)/C(C#N)=C\c1ccc(O)c(OC)c1 | inactive
COc1ccc(NC2CCCN(C(=O)CCCn3cncn3)C2)cc1OC (configuration not stated) | inactive
O=C(CNC(=O)C1COc2ccccc2O1)N/N=C/c1ccc(O)cc1O (configuration not stated) | inactive
Nc1ccc(Nc2nc(-c3ccncc3)cs2)cc1 | inactive
CCCCN(C)CCNC(=O)CSCc1ccc(C)cc1 | inactive
O=C(Nc1n[nH]c(=S)s1)c1ccco1 | inactive
CN(Cc1ccccc1)Cc1c(O)ccc2ccccc12 | inactive
COc1ccc(CN2CCC(C(N)=O)CC2)cc1OCc1ccccc1 | inactive
COC(=O)c1cc(NCc2ccccc2F)ccc1N1CCOCC1 | inactive
COc1ccc(CN2CCN(Cc3ccc4ccccc4c3)CC2)cc1OC | inactive
COc1cc2cc(NC(C)=O)cc(NCc3ccccc3)c2cc1OC | inactive
Cc1nc2ccc(-c3nc4ccc(N)cc4[nH]3)cc2[nH]1 | inactive
Cc1nc(Cc2nnc(SCC(=O)N3CCN(c4ccc(O)cc4)CC3)o2)cs1 | inactive
Nc1nc(=S)ss1 | inactive
C=CCn1c(N/N=C/c2ccc(O)cc2)nc2ccccc2c1=O | inactive
CCCc1nc2ccccc2c(=O)n1/N=C/c1ccc(O)c(O)c1 | inactive
O=c1[nH]c2ccccc2nc1/C=C/c1ccc(O)cc1 | inactive
COc1cc(/C=C/c2ccc3cccc(O)c3n2)ccc1O | inactive
COc1cc(/C=N/NC(=O)c2cc(-c3ccccc3OC(C)C)nc3ccccc23)ccc1O | inactive
COc1cc(/C=C/c2nc3ccccc3c(=O)[nH]2)ccc1O | inactive
COc1cc(/C=N/n2c(C)nc3ccccc3c2=O)ccc1O | inactive

Compound | outcome
COc1cc(/C=C/C(C)=NNc2ccccc2)ccc1O | inactive
O=C(CN1CCN(c2ccc(O)cc2)CC1)NCC(=O)Nc1ccc(F)c(F)c1F | inactive
Cc1cccc(Nc2n[nH]c(=S)s2)c1C | inactive
CN1CCN(CCCNCc2cn(CCC#N)c3ccccc23)CC1 | inactive
COc1ccc(NC2CCCN(C(=O)CCc3cccc(F)c3)C2)cc1 (configuration not stated) | inactive
COc1cc(C)c(N)cc1C(C)C | inactive
CCOC(=O)c1[nH]c2cc(OC)c(OC)cc2c1N | inactive
COc1ccc(N2CCN(C(C)C(=O)N3CCCC3)CC2)cc1 (configuration not stated) | inactive
CC(=O)N1CCN(CC(O)COc2ccc(Br)cc2)CC1 (configuration not stated) | inactive
O=C1C2C3C=CC(CC3)C2C(=O)N1/N=C/c1ccc(O)c(O)c1 (configuration not stated) | inactive
CCOC(=O)c1[nH]c2ccccc2c1NC(=S)Nc1cccc(C)c1 | inactive
COc1ccc(NCc2cc3cc(OC)ccc3[nH]c2=O)cc1 | inactive
COc1ccc(OC(=O)COc2cc(C)ccc2C)cc1 | inactive
COc1ccc(OC(=O)COc2ccc(C)cc2)cc1 | inactive
Nc1c(Cl)ncnc1NCCc1ccc(O)cc1 | inactive
CCOC(=O)/C(C#N)=C1\C(=O)N(Cc2ccccc2)c2ccccc21 | inactive
COc1ccc(CN2CCN(Cc3c[nH]c4ccccc34)CC2)c(OC)c1 | inactive
COc1ccc(OC)c(CN2CCN(Cc3cccc4ccccc34)CC2)c1 | inactive
CCOC(=O)N/N=C/c1ccc(N2CCOCC2)s1 | inactive
Nc1ccc2nc(N)sc2c1 | inactive
Nc1ccc(-c2nc3ccc(N)cc3o2)cc1 | inactive
COc1ccccc1CNC(=O)C[C@@H]1C[C@H]2c3cc(N(C)C)ccc3O[C@H]2[C@H](CO)O1 | inactive
COc1cc(N2C(=O)C=CC2=O)ccc1N1C(=O)C=CC1=O | inactive
COc1ccc(NC2CCCN(C(=O)C3(C)CCCCC3)C2)cc1 (configuration not stated) | inactive
COc1cc(CN2CCN(C(=O)c3cccc4ccccc34)CC2)cc(OC)c1OC | inactive
